High-throughput results from PubChem BioAssay.
Sampled rows, rich in hits. Any-hit rate of the full collection: about 5.4%.
FMDV antiviral: blocks foot and mouth disease virus; FMDV antiviral cell-based qHTS; Potency, µM (highest dose often 57.9 µM), without a hit: at the top dose activity change, negative = inhibition, hits mostly inhibitors; 410,000 compounds, 1.2% hits; calls by dose curve; tested in HEK293T cells; also: read-out not given here; nearly all actives have a fitted effect of over 45% in size
Vaccinia mCherry: vaccinia inhibition (mCherry reporter); Vaccinia virus mCherry reporter infection, fluorescence; Potency, µM (doses to about 36.5 µM), for the others: at the highest dose activity change, negative = inhibition, actives largely listed as inhibitors; 310,000 compounds, 0.63% hits; calls by dose curve; tested in A549 cells; also: nearly all actives have a fitted effect of over 35% in size
LASV entry inh: inhibitors of Lassa virus binding or cell entry; Lassa virus pseudotype entry inhibition, cell reporter; Potency, µM (series often up to 37.9 µM), without a hit: at the top dose activity change, negative = inhibition, hits mostly inhibitors; 300,000 compounds, 1.2% hits; calls by dose curve; tested in HEK293 cells; also: nearly all actives have a fitted effect of over 50% in size
Sm TGR block: blocks Schistosoma mansoni thioredoxin glutathione reductase. purified TGR, DTNB reduction, TNB absorbance 405 nm. Potency, µM (doses to about 114 µM), inactives show at the highest dose activity change, negative = inhibition, usual class: inhibitors. 360,000 compounds, 3% hits; active = well fitted inhibition curve with a large enough effect; inconclusive = small, poorly fitted or top-dose-only effect; inactive = no such curve, though single readings can be large or run the other way; also: nearly all actives have a fitted effect of over 60% in size
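First, TGR (20 nM dispensed) and NADPH were mixed with compound. Second, a 15 min room-temperature incubation followed. Third, further NADPH and then DTNB were added to start the reaction. Finally, TNB absorbance was monitored kinetically.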
Marburg entry inh: blocks Marburg virus binding to or entry into cells; Marburg virus pseudotyped entry inhibition, cell reporter; Potency, µM (top dose mostly 37.8 µM), inactives show at the top dose activity change, negative = inhibition, hits mostly inhibitors; 300,000 compounds, 1.8% hits; calls by dose curve; tested in HEK293 cells
VACV Venus inh: inhibitors of vaccinia virus (Venus reporter); Vaccinia virus Venus reporter expression, fluorescence; Potency, µM (highest dose often 36.5 µM), for inactives: top-dose activity change, negative = inhibition, actives largely listed as inhibitors; 330,000 compounds, 0.46% hits; AID 720580; calls by dose curve; tested in A549 cells; also: nearly all actives have a fitted effect of over 30% in size
Starred values were filed as active, the others as inactive; i = inactive; ? = inconclusive; nt = no result shown; [ ] = dose if it differs, or a comment. % is scaled to controls: 0 for no effect and ±100 for the full control effect; potency is read from the fitted curve at half-maximal effect.

SMILES | FMDV antiviral | Vaccinia mCherry | LASV entry inh | Sm TGR block | Marburg entry inh | VACV Venus inh
O=C(CC1C(=O)NCCN1Cc1ccccc1C(F)(F)F)NC1CCC1 (configuration not stated) | -20.5% | -11.7% | 12.2% | 39.8µM* | 5.9% | -14.4%
CN(C)CCC(Oc1ccccc1OCc1ccccc1)c1ccccc1 (configuration not stated) | -8.5% | i | ? | nt | ? | -22.9%
C=CCN1C(=O)NC(=O)/C(=C/c2cnc(SC)nc2)C1=O | -8.6% | nt | 1.0% | ? | -5.8% | 15.8%
COc1cccc(NC(=O)c2nc(S(C)(=O)=O)ncc2Cl)c1 | 22.4µM* | ? | ? | 10µM* | ? | ?
CN(CCC#N)c1ccc(/C=C(\C#N)c2ccccn2)cc1 | -73.8% | -4.7% | 2.24µM* | -0.8% | 8.2µM* | -22.5%
CCN(CC)C(=O)c1cccc(-c2csc(C(C)(O)c3cccc(F)c3)n2)c1 (configuration not stated) | 25.1µM* | -4.7% | nt | nt | nt | ?
CC(C)Sc1ncc(Cl)c(C(=O)Nc2nnc(C(C)C)s2)n1 | -24.5% | -5.3% | 11.6%[46.1 µM] | -0.3% | -3.0%[46.1 µM] | 1.5%
COCCn1c(C)cc(O)c(C(c2ccc(Cl)cc2)N2CCCCC2)c1=O (configuration not stated) | -11.3% | -11.9% | -15.9%[46.1 µM] | 10µM* | nt | -13.1%
COc1ccc(S(=O)(=O)NCCc2sc3nc(-c4ccc(C)cc4)nn3c2C)cc1C | 4.4% | -6.4%[7.34 µM] | -33.7%[46.1 µM] | -4.0% | nt | -4.2%[7.34 µM]
Cc1ccc(CCNC(=O)c2ccc3c(c2)c(C)c(C)n3Cc2ccccc2)cc1 | -17.1% | -14.8% | -16.3%[46.1 µM] | 2.4% | nt | -5.5%
COc1ccc(C(=O)c2cn(Cc3cccc(C)c3)c3cc4c(cc3c2=O)OCCO4)cc1OC | -22.4% | -13.2% | -23.9%[46.1 µM] | 7.1% | ? | -9.2%
CCOC(=O)[C@]12Cc3cc(OC)ccc3[C@H]1N(C1CCCCC1)C(=O)c1cc(OC)ccc12 | 12.6µM* | ? | nt | nt | nt | ?
Cc1ccccc1-c1nc(CS(=O)CC(=O)N2CCC3(CC2)OCCO3)c(C)o1 (configuration not stated) | -0.5% | nt | -6.3% | 8.91µM* | 9.8% | nt
COc1ccc(C(=O)NCCC2=CCCCC2)cc1 | 12.6µM* | -11.8% | ? | 0.6% | 7.31µM* | -17.3%
Cc1ccc(N2C(=O)CCSC23C(=O)N(Cc2ccc(F)cc2)c2ccccc23)cc1 (configuration not stated) | ? | ? | -14.5%[46.1 µM] | -0.2% | nt | ?
Cc1ccc(Cl)cc1NC(=O)c1oc2ccc(S(=O)(=O)N(C)C3CCCCC3)cc2c1C | -8.8% | -15.8% | 25.4%[46.1 µM] | 1.5% | nt | -16.4%
Cc1ccc(-n2nc3c(=O)n(CC(=O)c4ccc(F)cc4)nc(C)c3c2C)cc1 | 25.1µM* | -8.1% | 1.6% | 14.6% | 27.7% | -25.3%
COC(=O)c1ccc(NC(=O)CCc2c(C)nc3c(c2C)c(=O)n(C)c(=O)n3C)cc1 | 11.4% | -8.4% | -0.6%[46.1 µM] | -0.3% | -8.2%[46.1 µM] | -10.7%
Cc1cccc(/C=N/NC(=O)c2c(-c3ccccc3)noc2C)c1O | -25.8% | 0.562µM* | -22.5%[46.1 µM] | -14.5% | ? | -27.7%
O=C(Nc1ccccc1)C12CC3CC(C1)CC(n1cnc([N+](=O)[O-])n1)(C3)C2 | -1.6% | 12.7% | 6.2% | -0.5% | -9.7% | 6.8%
COc1ccccc1/C=C/C1(C(=O)NC2CCCC2)CC(=O)N1c1ccc(F)cc1 (configuration not stated) | ? | nt | 14.6µM* | -30.5% | 5.8µM* | nt
CCCCCCCCCCCCCCCCOC[C@@H](COP(=O)([O-])OCC[N+](C)(C)C)OC(C)=O | -7.7%[6.7 µM] | -0.6%[3.33 µM] | nt | nt | nt | -8.9%[3.33 µM]
c1ccc(Cn2ccc(-c3cnc(-c4ccccc4)s3)n2)cc1 | -17.0% | nt | 11.2µM* | -10.4% | ? | ?
Cc1ccc(C(=O)NCC(c2ccco2)S(=O)(=O)c2ccc(Cl)cc2)cc1C (configuration not stated) | -29.3% | -12.4% | -1.6%[46.1 µM] | 11.2µM* | nt | -18.2%
COc1ccc(CCNC(=O)CCCn2c(=O)c3ccccc3n(Cc3ccccc3)c2=O)cc1OC | 0.0% | -9.0% | ? | 3.4% | -16.1%[46.1 µM] | -8.9%
C=CC[C@@H](CC(=O)N(CCO)Cc1ccccc1)C(=O)N[C@H](COC(=O)[C@@H](CC=C)Cc1ccc(F)cc1)c1ccccc1 | ? | -19.4% | nt | nt | nt | ?
COc1ccc(C(=O)Oc2cc(-c3ccc(OC)c(OC)c3)cc(=O)c3c(C)oc(C)c23)cc1 | -11.8% | -7.2% | -25.0%[46.1 µM] | ? | -0.4%[46.1 µM] | 9.3%
Cc1cc(=O)c2ccccc2n1CC(=O)NCc1ccccc1 | ? | -1.6% | ? | 1.2% | 10.3µM* | -18.0%
CC(C)(C)c1ccc(C(=O)NC(=S)NNC(=O)c2cccs2)cc1 | -8.9% | -18.4% | ? | -33.3% | ? | ?
c1ccc2c(c1)CCCN2Cc1nnnn1C1CCCC1 | 25.7% | nt | 0.5% | 6.1% | -29.3% | nt
